Among the data in PubChem BioAssay AID1662 (Broad Institute, 2009) are inhibition values, retold here.

Screen size: about 300,000 compounds; about 4,000 (1.3%) were called active.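 How the source made its calls: active means mean replicate score, as percent of positive control median, at least 50; inconclusive means mean below 50 but one replicate at or above 50; inactive means mean and every replicate below 50.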 This excerpt belongs to a sample that is enriched for actives.

This assay in a line: S. pyogenes SKKanGAS growth inhibitors in kanamycin, primary screen, streptokinase expression inhibitor project, SKKanGAS strain, BacTiter-Glo luminescence (AID 1662).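 Further: strain carries kanamycin resistance gene driven by streptokinase promoter and grows in 40 µg/ml kanamycin; loss of luminescence reflects streptokinase promoter inhibition or plain growth inhibition; 0% = median of DMSO wells and 100% = positive control at its reference dose.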 To be noted: 6 h, at 7.5 µM, stronger effect = higher value.
The inhibition is the drop in the measured response relative to a control, in per cent. In the case of `CCCCCn1c(=O)c(C(=O)NCc2ccccc2)c(O)c2ccccc21`, the inhibition was 86% (active).
`O=C(N/N=C/c1c(O)n(C2CC2)c(=S)[nH]c1=O)c1ccccc1`: the inhibition was -1.33% (inactive).
`CCCCn1c(=O)c(C(=O)Nc2ccccc2Cl)c(O)c2ccccc21`: the inhibition was -1.86% (inactive).
The same measure for `O=c1[nH]c(=O)n(Cc2ccccc2)c(O)c1/C=N/Nc1c(F)c(F)c(F)c(F)c1F`: 6.55% (inactive); for `Cc1cccc(NC(=O)OC2CN3CCC2CC3)c1` (stereo not given): 0.418% (inactive); for `CC1(C)C(c2ccccc2)=NC(c2cccnc2)=[N+]1[O-]`: -22% (inactive).
The same measure for `COC(=O)C1=C(c2cc3ccccc3o2)C[C@@H]2CC[C@H]1N2C(=O)NC1CCCCC1`: 7.09% (inactive).
With `O=C(Cc1ccccc1)N1CCN(C2CCCCCC2)CC1`, the inhibition was 4.36% (inactive).
As to `CCOP(=S)(OCC)SCOC(=O)NCC(=O)OC`, the inhibition is 3.28% (inactive).
For `O=C(N/N=C/c1c(O)n(Cc2ccccc2)c(=O)[nH]c1=O)c1ccccc1`, the inhibition is 56.7% (active).
As to `COc1ccccc1OC(=O)c1ccc(C)c(S(=O)(=O)N2CCOCC2)c1`, the inhibition is 3.63% (inactive).
Regarding `CCCCCCCCCCCCn1ccc(=N)cc1`, the inhibition is 93.3% (active).
`CCCCCn1c(=O)c(C(=O)NCc2ccccn2)c(O)c2ccccc21`: the inhibition was 6.78% (inactive).
Regarding `COC(=O)N(c1ccc(OC)cc1)P1(=S)OCCC(C)O1` (stereo not given), the inhibition is -2.38% (inactive).
Take `O=[N+]([O-])c1ccc(C2C3C(c4ccccc4)=NC4(CCCCC4)N32)cc1` (stereo not given): the inhibition was 4.96% (inactive).
